Assay [1] can be described thus: qHTS assay to identify small molecule antagonists of the estrogen related receptor (ERR) signaling pathway - cell viability counter screen (AID 1224818).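 Note: series mostly up to about 46 µM; viability measured after 17.5 h of compound exposure.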 In outline:
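In the same ERR cell assay, compound-treated wells (17.5 h, 37 C) were multiplexed with a fluorogenic viability reagent, CellTiter-Fluor, read after 30 min to flag cytotoxic substances.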

A short description of assay [2]: qHTS assay to identify small molecule antagonists of the estrogen related receptor (ERR) signaling pathway (AID 1224819; note: nearly all actives have a fitted effect of over 50% in size; note: potency is the fitted concentration of half-maximal effect). In outline:
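qHTS in ERR cells, 2,000/well, 1536 format. Cpd (DMSO) added after 6 h settle, 18 h 37 C. One-Glo luminescence, 30 min RT.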
(qHTS replaces the single test concentration by a dilution series.)

A short description of assay [3]: qHTS assay to identify small molecule agonists of the estrogen related receptor (ERR) signaling pathway (AID 1224820). Note: potency is the fitted concentration of half-maximal effect. In outline:
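Cells: ERR line from NTP, 2,000/well. Pre-incubation 6 h, 37 C/5% CO2. Compound (DMSO) pin transfer, 18 h 37 C. One-Glo, 30 min RT, luminescence.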

In assay [4] the test system is estrogen-related receptor alpha (ERRalpha) with PGC-1alpha coactivator, human. In words: qHTS assay to identify small molecule antagonists of the estrogen related receptor signaling pathway with the pleiotropic PPARgamma coactivator (PGC) (AID 1224821; calls by dose curve; note: nearly all actives have a fitted effect of over 50% in size; note: potency is the fitted concentration of half-maximal effect). In outline: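 Luminescent read-out (One-Glo, 30 min at room temperature) following 18 h treatment of PGC/ERR cells at 37 C with compounds delivered in DMSO. Cells had settled 6 h at 37 C/5% CO2 before dosing.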

The nature of assay [5]: qHTS assay to identify small molecule antagonists of the estrogen related receptor signaling pathway with the pleiotropic PPARgamma coactivator (PGC) cell viability counter screen (AID 1224822; note: series mostly up to about 46 µM). In outline: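 Compounds in DMSO, with positive and negative controls, were applied to PGC/ERR cells (2,000/well) and left 17.5 h at 37 C before CellTiter-Fluor detection.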
Assay [6] is described as follows: qHTS assay to identify small molecule agonists of the estrogen related receptor signaling pathway with the pleiotropic PPARgamma coactivator (PGC) (AID 1224823). Note: potency is the fitted concentration of half-maximal effect. Summed up: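 Steps: plate PGC/ERR cells at 2,000 cells/well; incubate 6 h, 37 C/5% CO2; pin-transfer compounds (DMSO); incubate 18 h, 37 C; add One-Glo; 30 min RT; read luminescence.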

Results filed as inconclusive are left out. Active and inactive are the calls of the source. Unless noted, calls come from the whole dose curve; as a rule, active = well fitted curve in the direction sought with a large enough effect in the repeat runs; inconclusive = weak or mixed curves; inactive = no such curve, though single readings can be large; an effect the other way counts as inactive or inconclusive.

For the molecule `CNCCNS(=O)(=O)c1cccc2cnccc12`, the Potency entry in assay [1], in assay [3], in assay [5] and in assay [6] was “inactive” in each case. Further, the results for the Potency in assay [2] and in assay [4] were 21.1 µM (active) and 9.08 µM (active), respectively.

As to `CC[N+](CC)(CC)CC(=O)Nc1c(C)cccc1C`, the Potency entry in assay [1], in assay [2], in assay [3], in assay [4], in assay [5] and in assay [6] was “inactive” each time.

Regarding `Nc1ccc(-c2nc3ccc(-c4nc5ccc(N)cc5[nH]4)cc3[nH]2)cc1`, the Potency entry in assay [1], in assay [2], in assay [3], in assay [4], in assay [5] and in assay [6] was “inactive” throughout.

As to `CCCCCCCCCCCCCCCCCCN(CCCCCCCCCCCCCCCCCC)CCCN(CCO)CCO`, the Potency entry in assay [1], in assay [2], in assay [3], in assay [4], in assay [5] and in assay [6] was “inactive” each time.

Turning to `C[N+](C)(C)CCOP(=O)(O)OP(=O)([O-])OC[C@H]1O[C@@H](n2ccc(N)nc2=O)[C@H](O)C1O` (some centres undefined), the Potency result in assay [1], in assay [2], in assay [3], in assay [4], in assay [5] and in assay [6] was “inactive” each time.

Turning to `NCCCCNCCCN`, the Potency result in assay [1], in assay [2], in assay [3], in assay [4], in assay [5] and in assay [6] was “inactive” throughout.

Consider `CCCCCCCCCC(=O)NC(CN1CCOCC1)[C@H](O)c1ccccc1` (some centres undefined), for which the Potency entry in assay [1], in assay [3], in assay [4], in assay [5] and in assay [6] was “inactive” throughout. Moreover, the Potency in assay [2] is 17.4 µM (active).

Turning to `Nc1nc(Nc2ccccc2)nc2c1ncn2[C@@H]1O[C@H](CO)C(O)[C@H]1O` (some centres undefined), the Potency result in assay [1], in assay [2], in assay [3], in assay [4] and in assay [5] was “inactive” each time. Moreover, in assay [6], the Potency is 1.44 µM (active).

As for `O=C(O)Cc1ccc(O)c(O)c1`, the Potency result in assay [1], in assay [2], in assay [3], in assay [4], in assay [5] and in assay [6] was “inactive” in each case.

With `CCC(CO)Nc1nc(NCc2ccccc2)c2ncn(C(C)C)c2n1` (centres undefined), the Potency result in assay [1], in assay [2], in assay [3], in assay [4], in assay [5] and in assay [6] was “inactive” throughout.

As to `O=[N+]([O-])c1cccc2c(Br)[nH]nc12`, the Potency entry in assay [1], in assay [2], in assay [3], in assay [4], in assay [5] and in assay [6] was “inactive” in each case.

In the case of `CNC(=O)[C@H]1O[C@@H](n2cnc3c(NCc4ccc(N)cc4)ncnc32)[C@H](O)C1O` (some centres undefined), the Potency result in assay [1], in assay [2], in assay [3], in assay [4], in assay [5] and in assay [6] was “inactive” throughout.

For the molecule `COc1ccc(/C=C/C(=O)Nc2ccccc2C(=O)O)cc1OC`, the Potency entry in assay [1], in assay [2], in assay [4], in assay [5] and in assay [6] was “inactive” throughout. The Potency in assay [3] was 1.68 µM (active).

Turning to `CN=C(N)NCCC[C@H](N)C(=O)O`, the Potency result in assay [1], in assay [2], in assay [3], in assay [4], in assay [5] and in assay [6] was “inactive” each time.

On to `Nc1nc2ccc(Cl)cc2n2c(-c3ccccc3)nnc12`, for which the Potency result in assay [1], in assay [2], in assay [3], in assay [4], in assay [5] and in assay [6] was “inactive” in each case.

As for `COc1cc2c(CCNC(C)=O)c[nH]c2cc1O`, the Potency result in assay [1], in assay [2], in assay [3], in assay [4], in assay [5] and in assay [6] was “inactive” each time.

For `CC(C)(C)c1onc(OCP(=O)(O)O)c1CC(N)C(=O)O` (centres undefined), the Potency entry in assay [1], in assay [2], in assay [3], in assay [4], in assay [5] and in assay [6] was “inactive” each time.

`N[C@@H](Cc1ccc(F)cc1)C(=O)O`: the Potency result in assay [1], in assay [2], in assay [3], in assay [4], in assay [5] and in assay [6] was “inactive” each time.

Regarding `NC(Cc1cccc(-c2ccccc2CP(=O)(O)O)c1)C(=O)O` (centres undefined), the Potency result in assay [1], in assay [2], in assay [3], in assay [4], in assay [5] and in assay [6] was “inactive” throughout.

On to `Cn1c(=O)c2[nH]c(-c3ccccc3)nc2n(C)c1=O`, for which the Potency result in assay [1], in assay [2], in assay [3], in assay [4], in assay [5] and in assay [6] was “inactive” each time.

On to `CN1[C@@H](CC(=O)c2ccccc2)CCC[C@H]1C[C@H](O)c1ccccc1`, for which the Potency entry in assay [1], in assay [2], in assay [3], in assay [4], in assay [5] and in assay [6] was “inactive” in each case.

Take `CCCn1c(=O)c2c(ncn2C)n(CCC)c1=O`: the Potency result in assay [1], in assay [2], in assay [3], in assay [4], in assay [5] and in assay [6] was “inactive” each time.

Regarding `CCCCCC(O)CCCC(=O)O` (centres undefined), the Potency result in assay [1], in assay [2], in assay [3], in assay [4], in assay [5] and in assay [6] was “inactive” in each case.

As to `N[C@@H](Cc1ccc(O)c(O)c1)C(=O)O`, the Potency result in assay [1], in assay [2], in assay [3], in assay [4], in assay [5] and in assay [6] was “inactive” in each case.

Turning to `Cc1nc2n(c(=O)c1CCN1CCC(c3noc4cc(F)ccc34)CC1)CCCC2O` (centres undefined), the Potency result in assay [1], in assay [2], in assay [3], in assay [4], in assay [5] and in assay [6] was “inactive” in each case.

Take `CCC(=O)N1CCN(C(=O)c2ccccc2)CC1`: the Potency entry in assay [1], in assay [2], in assay [3], in assay [4], in assay [5] and in assay [6] was “inactive” in each case.

In the case of `COc1ccc2c(c1)CCC1C2CC[C@@]2(C)C1CC[C@@H]2NCCCCCCN1C(=O)C=CC1=O` (some centres undefined), the Potency result in assay [1], in assay [2], in assay [3], in assay [4], in assay [5] and in assay [6] was “inactive” each time.

Consider `O=C1c2c(O)cc(O)cc2OC(c2ccc(O)c(O)c2)C1O` (centres undefined), for which the Potency result in assay [1], in assay [2], in assay [3], in assay [4], in assay [5] and in assay [6] was “inactive” each time.

As to `N[C@H]1CONC1=O`, the Potency entry in assay [1], in assay [2], in assay [3], in assay [4], in assay [5] and in assay [6] was “inactive” in each case.

These data come from PubChem BioAssay (Tox21).
